From PubChem BioAssay (NCI)
Compounds without any hit were thinned out: in the full panel of roughly 83,000, 20% have a hit.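 Growth was measured after 48 h exposure to one concentration of compound in 96-well plates. Values under 10 count as active.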 Active and inactive are the calls of the source.

Assays:
Test in all cases: NCI-60 one-dose screen, 48 h (100 = growth as untreated, 0 = no growth, -100 = all killed)
Conditions in all cases: 10 µM unless noted
[1] = system: SR leukemia
[2] = system: RPMI-8226 leukemia
[3] = system: OVCAR-8 ovarian
[4] = system: OVCAR-5 ovarian
[5] = system: OVCAR-4 ovarian
[6] = system: SK-OV-3 ovarian
[7] = system: IGROV1 ovarian
[8] = system: OVCAR-3 ovarian
[9] = system: HS 578T breast
[10] = system: NCI/ADR-RES ovarian
[11] = system: T-47D breast
[12] = system: BT-549 breast
[13] = system: MDA-MB-435 melanoma
[14] = system: SW-620 colon
[15] = system: HCT-116 colon
[16] = system: HCC-2998 colon
[17] = system: KM12 colon
[18] = system: MCF7 breast

Measured: growth

CC(C)CSc1nc(NN)c(C#N)c(-c2ccccc2)n1
inactive: [1] 109% | [2] 100% | [3] 105% | [4] 104% | [5] 86.9% | [6] 100% | [7] 103% | [8] 91% | [9] 95.7% | [10] 92.3% | [11] 87% | [12] 96.2% | [13] 101% | [14] 99.3% | [15] 95.7% | [16] 95% | [17] 81.3%

O=C([O][Sn]([O]C(=O)c1ccccn1)([c]1ccccc1)[c]1ccccc1)c1ccccn1
inactive: [1] 47.6% | [2] 26% | [3] 93.6% | [4] 94.9% | [5] 81.3% | [6] 99.7% | [7] 74.1% | [8] 71.4% | [9] 88.5% | [10] 95.1% | [12] 98.5% | [13] 80.6% | [18] 31.8% | [15] 30.7% | [16] 88.3% | [17] 97.4%
active: [11] -14.9% | [14] 0.566%

COc1ccc(N=Cc2c(O)ccc3c2oc2cc(Cl)c(O)c(Cl)c23)cc1
inactive: [1] 83% | [2] 78.3% | [3] 93.8% | [4] 102% | [5] 98.3% | [6] 104% | [7] 62.2% | [8] 117% | [9] 93.5% | [10] 84.5% | [11] 87.9% | [12] 53.3% | [13] 94% | [14] 99.2% | [18] 69.6% | [15] 91.5% | [16] 88.7% | [17] 104%

O=C(CSc1nc2ccccc2[nH]1)c1ccc(N2CCOCC2)cc1
inactive: [1] 129% | [2] 109% | [3] 96% | [4] 102% | [5] 96.5% | [6] 101% | [7] 105% | [8] 106% | [9] 99% | [10] 91.9% | [11] 94.1% | [12] 93% | [13] 100% | [14] 94.5% | [18] 92.2% | [15] 94.3% | [16] 98.3% | [17] 104%

O=C1C(Cl)=C(Nc2ccccn2)C(=O)c2ccccc21
inactive: [1] 81.4% | [2] 56.5% | [3] 29.5% | [4] 115% | [5] 30.2% | [6] 108% | [7] 34.4% | [8] 26.9% | [10] 34.9% | [11] 33.6% | [12] 100% | [14] 30.5% | [18] 29.6% | [15] 19.9% | [16] 110% | [17] 86%
active: [9] -9.73% | [13] -81.4%

Nc1cccc(-c2nc3sccn3c2-c2ccnc(NCCCNS(=O)(=O)c3cccc4ccccc34)n2)c1
active: [2] 8.33% | [11] -2.4% | [12] 7.66%
inactive: [1] 38.7% | [3] 23.5% | [4] 92.1% | [5] 24.6% | [6] 63.1% | [7] 36.7% | [8] 37.6% | [9] 44.7% | [10] 38.3% | [13] 23.2% | [14] 68.2% | [18] 25.2% | [15] 36.1% | [16] 60.7% | [17] 23.6%

CN1C=CN(Cc2ccc(-c3ccccn3)nc2)[CH-]1.CN1C=CN(Cc2ccc(-c3ccccn3)nc2)[CH-]1.[Au+3]
inactive: [1] 16.8% | [2] 18.1% | [3] 13.3% | [4] 50.3% | [6] 75.4% | [8] 32.3% | [9] 79.2% | [10] 101% | [11] 40.2% | [12] 31.1% | [13] 30.6% | [14] 36.2% | [16] 25.3% | [17] 24.9%
active: [5] 6.08% | [7] 3.06% | [18] 9.07% | [15] 1.98%

CN(CCCCCl)P(=O)(OCc1ccc([N+](=O)[O-])o1)C(F)(F)C[C@H](NC(=O)CNC(=O)c1ccc(N=[N+]=[N-])cc1)C(=O)NCCc1ccc(O)cc1 (some centres undefined)
active: [1] 9.22%
inactive: [2] 87.3% | [3] 107% | [4] 123% | [5] 95.2% | [6] 113% | [7] 84.3% | [8] 109% | [9] 84.4% | [10] 103% | [11] 90.5% | [12] 79% | [13] 41.5% | [14] 37.6% | [15] 78.4% | [16] 98.4% | [17] 91.1%

CCCCCCCCCCCC(=O)NCCC[N+](C)(C)CC(=O)[O-]
inactive: [1] 68.8% | [2] 93.2% | [3] 96.9% | [4] 90.2% | [5] 97.7% | [6] 103% | [7] 76.7% | [8] 99.8% | [9] 105% | [10] 102% | [11] 92% | [12] 85.5% | [13] 88.7% | [14] 109% | [18] 99.8% | [15] 89.9% | [16] 96% | [17] 86.6%

COc1cc(/C=C/C(=O)c2ccc(Nc3ncnc4cc(OC)c(OC)cc34)cc2)cc(OC)c1
inactive: [1] 30.6% | [3] 95.3% | [4] 112% | [5] 107% | [6] 116% | [7] 99.5% | [8] 104% | [9] 97.3% | [10] 97.3% | [11] 100% | [12] 105% | [13] 51.8% | [14] 109% | [18] 73% | [15] 30.8% | [16] 106% | [17] 82.9%
active: [2] -2.38%

C=C(C)[C@@H]1C[C@H](O)Cc2cc(F)ccc2N1
inactive: [1] 83.2% | [2] 74.8% | [3] 96.5% | [4] 85.5% | [5] 108% | [6] 102% | [7] 108% | [8] 111% | [9] 96.8% | [10] 93.6% | [11] 95.6% | [12] 98.1% | [13] 97.7% | [14] 91.9% | [18] 103% | [15] 92.9% | [16] 118% | [17] 106%

CC(C)(C)c1[nH]nc2c1C(c1cc3ccccc3[nH]c1=O)Nc1cc(C(=O)Nc3ccc(Cl)cc3)ccc1N2 (centres undefined)
inactive: [1] 65.4% | [2] 42.5% | [3] 75.3% | [4] 114% | [5] 32.5% | [6] 90.6% | [7] 59.6% | [8] 58.4% | [9] 52.6% | [10] 95.3% | [11] 40% | [12] 63.9% | [13] 35.4% | [14] 66.3% | [18] 27.8% | [15] 45.6% | [16] 86.3% | [17] 50.2%

C=C[C@@H]1C[C@@H]2Cc3cc(Cl)ccc3N1O2
inactive: [1] 92.4% | [2] 84.9% | [3] 99.4% | [4] 97.8% | [5] 102% | [6] 101% | [7] 112% | [8] 109% | [9] 97.1% | [10] 101% | [11] 103% | [12] 105% | [13] 92.5% | [14] 96.7% | [18] 112% | [15] 98.2% | [16] 94.2% | [17] 97.3%

CCCCCCCCCCCCNC(=O)[C@H]1CSC(c2cc(Br)cs2)N1 (some centres undefined)
inactive: [2] 37.7% | [11] 39.4% | [18] 49% | [16] 54.3%
active: [1] -31.3% | [3] -64.8% | [4] 9.52% | [5] -72.4% | [6] -42.5% | [7] -54.1% | [8] -50.8% | [9] -41.2% | [10] -22.3% | [12] -58.4% | [13] -90.3% | [14] -34.2% | [15] -82% | [17] -55.3%

COc1cc(NC(N)=NCCC(C)(C)c2ccc(C(F)(F)F)cc2)ncc1C#N
active: [1] -49% | [2] -48.7% | [11] -2.85% | [14] -0.0248% | [18] -31.3% | [15] -75.7% | [16] -77.8%
inactive: [3] 24.4% | [4] 47.2% | [5] 18.9% | [6] 56.8% | [7] 24.1% | [8] 24% | [9] 63% | [10] 24.3% | [12] 53.9% | [13] 17% | [17] 15.4%

CCO/C=N/C1=C(C#N)C(c2ccc(Cl)cc2)c2c(c3ccccc3n(C)c2=O)O1 (centres undefined)
active: [13] 1.36%
inactive: [1] 22.7% | [2] 88.1% | [3] 86.3% | [4] 85.1% | [5] 68.6% | [6] 81.8% | [7] 59.1% | [8] 64.3% | [9] 65.5% | [10] 57.3% | [11] 65.1% | [12] 81.4% | [14] 52.1% | [18] 41.7% | [15] 66.5% | [16] 84.5% | [17] 69.1%

Cc1ccc(S(=O)(=O)C2=C3C(=C(c4ccccc4)c4ccccc43)CN(S(=O)(=O)c3ccc(C)cc3)C2)cc1
inactive: [3] 21.8% | [4] 93.7% | [5] 70.3% | [6] 92.6% | [7] 54% | [8] 56.9% | [9] 62.4% | [10] 27.8% | [11] 12% | [13] 74.2% | [18] 37.6% | [16] 88.9% | [17] 64.1%
active: [1] 3.89% | [2] -21.7% | [12] -1.45% | [14] -17.7% | [15] 8.4%
